The text below walks through data of PubChem BioAssay (NCI).

Some test systems named below: T-47D breast; BT-549 breast; MDA-MB-435 melanoma; SW-620 colon; MCF7 breast; HCT-116 colon; HCC-2998 colon; KM12 colon.
Holding throughout (assay): NCI-60 one-dose screen, 48 h (100 = growth as untreated, 0 = no growth, -100 = all killed)
Conditions in all cases: 10 µM unless noted

Each structure is given as a SMILES string. This is part of a sample that, as a whole, favours compounds with a hit. Of some 83,000 tested, about 20% had one in any assay.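 Note: values are percent growth. 100 is the growth of untreated cells, values between 100 and 0 indicate rising inhibition; between -100 and 0 indicates cell death.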 Values without a mark were called inactive. Calls of active or inactive are those of the source. Rule for the calls: active = growth percent below 10; inactive = the rest.

As to `Cc1ccc(S(=O)(=O)Oc2ccc3sc4c(CO)ccc(NCCN(C)C)c4c(=O)c3c2)cc1`, the growth in the assay on T-47D breast was -51.8% [100 µM] (active); in the assay with BT-549 breast, -91.2% [100 µM] (active); in the assay on MDA-MB-435 melanoma, -98% [100 µM] (active); in the assay on SW-620 colon, -88% [100 µM] (active); in the assay with MCF7 breast it was -76.1% [100 µM] (active); in the assay on HCT-116 colon, -75.9% [100 µM] (active). The growth with HCC-2998 colon was -88.2% [100 µM] (active); in the assay on KM12 colon it was -68.6% [100 µM] (active).

For the compound `COc1cccc(C(=O)NNC(=O)c2cccc3ccccc23)c1`, the growth is 95.4% with T-47D breast; 110% in the assay on BT-549 breast; 113% in the assay on MDA-MB-435 melanoma; 107% in the assay on SW-620 colon; 109% with MCF7 breast; 108% in the assay on HCT-116 colon. Moreover, the growth was 102% in the assay on HCC-2998 colon and 115% in the assay on KM12 colon.

Consider `CC1(C)OC2C(CO)OC(n3ccc(=O)[nH]c3=O)C2O1` (centres undefined), for which the growth with T-47D breast was 89.4%; with BT-549 breast, 104%; in the assay on MDA-MB-435 melanoma it was 101%; in the assay on SW-620 colon it was 96.3%; in the assay with MCF7 breast, 97.7%; in the assay on HCT-116 colon, 98.2%. The growth with HCC-2998 colon and in the assay with KM12 colon was 102% in each case.

As to `CC(O)C(F)(F)C(F)(F)C(F)(F)F` (centres undefined), the growth was 110% in the assay on T-47D breast; 107% in the assay with BT-549 breast; 110% with MDA-MB-435 melanoma; 101% in the assay with SW-620 colon; 101% in the assay on MCF7 breast; 100% in the assay with HCT-116 colon. In addition, the growth in the assay with HCC-2998 colon is 111%; in the assay with KM12 colon, 114%.

Regarding `CCOC(=O)c1cc(Cl)c(O)c(Cl)c1`, the growth is 118% in the assay on T-47D breast; 105% in the assay on BT-549 breast; 126% in the assay with MDA-MB-435 melanoma; 109% in the assay with SW-620 colon; 98.1% with MCF7 breast; 102% with HCT-116 colon. Moreover, the values for the growth in the assay on HCC-2998 colon and with KM12 colon were 112% and 108%, respectively.

In the case of `Clc1cccc(Cl)c1CSc1nc2ccccc2n2cccc12`, the growth in the assay on T-47D breast is 25.1%; in the assay with BT-549 breast it was 98.7%; in the assay with MDA-MB-435 melanoma, 66.8%; with SW-620 colon, 97%; in the assay on MCF7 breast, 17%; with HCT-116 colon, 86.9%. In addition, the figures for the growth in the assay on HCC-2998 colon and in the assay on KM12 colon were 109% and 84.4%, respectively.

For the compound `COC(=O)c1ccc([N+](=O)[O-])c(C)c1`, the growth is 102% in the assay on T-47D breast; 86.3% in the assay on BT-549 breast; 101% in the assay on MDA-MB-435 melanoma; 103% with SW-620 colon; 91% in the assay with MCF7 breast; 95.6% in the assay with HCT-116 colon. Also, the results for the growth with HCC-2998 colon and in the assay with KM12 colon were 106% and 99.8%, respectively.

On to `CN1CCCN(C(c2ccccc2)c2ccc(Cl)cc2)CC1` (centres undefined), for which the growth in the assay on T-47D breast is 87.1%; in the assay on BT-549 breast, 94.5%; in the assay with MDA-MB-435 melanoma, 89.6%; in the assay on SW-620 colon, 85.9%; in the assay with MCF7 breast, 80.6%; with HCT-116 colon, 96.9%. Besides, the values for the growth in the assay on HCC-2998 colon and with KM12 colon were 98.9% and 101%, respectively.

On to `O=C(Nc1c(Cl)cc(Cl)cc1Cl)ON=C1CCCCC1`, for which the growth was 98.6% in the assay on T-47D breast; 113% in the assay with BT-549 breast; 107% in the assay on MDA-MB-435 melanoma; 114% with SW-620 colon; 102% with MCF7 breast; 107% with HCT-116 colon. In addition, the growth was 117% in the assay on HCC-2998 colon and 96.5% in the assay with KM12 colon.

In the case of `O=C1NC(=O)/C(=C\c2ccncc2)N1`, the growth in the assay on T-47D breast is 101%; in the assay on BT-549 breast it was 99.5%; in the assay on MDA-MB-435 melanoma, 96%; in the assay with SW-620 colon it was 99%; in the assay on MCF7 breast it was 94.9%; in the assay on HCT-116 colon, 89.6%. In addition, the growth in the assay with HCC-2998 colon is 133%; in the assay with KM12 colon it was 86.9%.

For the compound `CSc1cnc2ccccc2n1`, the growth was 81% with T-47D breast; 94.6% with BT-549 breast; 103% in the assay on MDA-MB-435 melanoma; 93.9% with SW-620 colon; 98.9% with MCF7 breast; 99.2% in the assay on HCT-116 colon. The figures for the growth in the assay with HCC-2998 colon and in the assay with KM12 colon were 98.5% and 101%, respectively.

Turning to `CCCCCC#CC(=O)O`, the growth with T-47D breast is 85.2%; in the assay on BT-549 breast it was 64.1%; with MDA-MB-435 melanoma, 107%; in the assay with SW-620 colon, 104%; in the assay with MCF7 breast, 95.4%; in the assay with HCT-116 colon, 112%. For the same compound, the growth was 113% in the assay with HCC-2998 colon and 121% in the assay on KM12 colon.

Turning to `Cc1cc(Cc2ccccc2)c(O)c(Cc2ccccc2)c1`, the growth is 85.3% with T-47D breast; 84.1% with BT-549 breast; 98.1% in the assay with MDA-MB-435 melanoma; 102% with SW-620 colon; 105% with MCF7 breast; 73.5% with HCT-116 colon. Besides, the figures for the growth in the assay with HCC-2998 colon and in the assay on KM12 colon were 101% and 90.5%, respectively.

On to `CC1(C)C2CCC1(C)C1(C2)OCCS1` (centres undefined), for which the growth was 93.9% in the assay on T-47D breast; 88.3% in the assay with BT-549 breast; 99.6% in the assay on MDA-MB-435 melanoma; 100% in the assay on SW-620 colon; 88.9% in the assay with MCF7 breast; 110% in the assay on HCT-116 colon. Besides, the growth in the assay with HCC-2998 colon is 101%; in the assay with KM12 colon, 102%.

Consider `CCOC(=O)c1ccc(NC(C)=O)o1`, for which the growth was 93.5% with T-47D breast; 104% with BT-549 breast; 103% in the assay on MDA-MB-435 melanoma; 78.7% in the assay with SW-620 colon; 96.9% in the assay with MCF7 breast; 101% in the assay with HCT-116 colon. Further, the growth with HCC-2998 colon was 115%; with KM12 colon it was 102%.

For the compound `Clc1ccc(-c2noc(/C=C\c3ccccc3)n2)cc1`, the growth in the assay on T-47D breast was 89%; with BT-549 breast it was 102%; in the assay on MDA-MB-435 melanoma, 92.7%; with SW-620 colon, 110%; in the assay on MCF7 breast it was 74.4%; in the assay on HCT-116 colon, 102%. For the same compound, the growth with HCC-2998 colon is 95.2%; with KM12 colon it was 100%.

For `COc1ccc2c(Cl)cc(NC(=O)Nc3c(C)cccc3C)nc2c1`, the growth with T-47D breast is 62.2%; with BT-549 breast, 93.8%; in the assay on MDA-MB-435 melanoma, 83%; in the assay on SW-620 colon it was 85.3%; with MCF7 breast, 75.7%; with HCT-116 colon, 63.8%. Besides, the growth in the assay on HCC-2998 colon was 95.3%; with KM12 colon it was 88.8%.

Take `S=C(NCc1ccccc1)N1CCC(CCCC2CCN(C(=S)NCc3ccccc3)CC2)CC1`: the growth is 71.8% with T-47D breast; 98.2% in the assay on BT-549 breast; 101% in the assay on MDA-MB-435 melanoma; 108% with SW-620 colon; 82.3% with MCF7 breast; 85.5% in the assay on HCT-116 colon. Besides, the growth in the assay with HCC-2998 colon is 123%; in the assay with KM12 colon, 95.9%.
